Results: PubChem BioAssay AID602405 (Broad Institute, 2012)
The whole screen tested about 360,000 compounds, of which about 350 (0.097%) were called active. For the sample, actives were picked, then their nearest neighbours and some compounds at random. Unmarked numbers belong to inactive results. Cut-off read from the data, not from the text of the source: active = inhibition above about 16% (passing the limit was not always enough); inconclusive = no clear call, values can overlap the other calls; inactive = below that.

These molecules were tested on UDP-N-acetylbacillosamine N-acetyltransferase PglD (Campylobacter jejuni) (assay: C. jejuni PglD acetyltransferase inhibitors, primary screen, biochemical, DTNB colorimetric, single point (AID 602405)). Conditions: purified PglD enzyme, DTNB colorimetric CoA detection; at 12.5 µM; active compounds read high.
In the case of `COc1ccc(NC(=O)CN(C)C(=O)c2ccc(COc3ccccc3)o2)cc1`, the inhibition is reported as -2.65%. Work on `CCCC(=O)Nc1ccc(C(=O)NCCCn2ccnc2)cc1` yielded an inhibition of -0.628%. `CNC(=O)C[C@@H]1CC[C@@H]2[C@H](COC[C@@H](O)CN2S(=O)(=O)c2ccccc2Cl)O1` gave an inhibition of 1.56%. Work on `COc1cccc(NC(=O)N(C)C[C@H]2Oc3ncc(C4=CCCCC4)cc3C(=O)N([C@H](C)CO)C[C@H]2C)c1` yielded an inhibition of 10.3%. Work on `CCCNC(=O)[C@H]1[C@H](CO)[C@H]2Cn3c(ccc(C4=CCCC4)c3=O)[C@H]2N1C(=O)CC1CC1` yielded an inhibition of 0.913%. `CCCc1cn(CC[C@@H]2CC[C@H](NS(=O)(=O)c3ccccc3Cl)[C@H](CO)O2)nn1` was tested, and the inhibition was -0.55%. Work on `CCC(=O)Nc1ccc2c(c1)C(=O)N(C)C[C@@H](OC)[C@@H](C)CN(Cc1ccccc1OC)[C@H](C)CO2` yielded an inhibition of 0.2%. Work on `COc1cccc(S(=O)(=O)N[C@H]2C=C[C@H](CC(=O)NC3Cc4ccccc4C3)O[C@@H]2CO)c1` yielded an inhibition of -1.14%. Molecule `O=C(c1ccccc1)N1C[C@H]2[C@@H](c3ccccc31)[C@H](CO)N2Cc1ccccc1F` has an inhibition of -1.39%. In the case of `CC(C)CC#Cc1cnc2c(c1)C(=O)N([C@H](C)CO)C[C@H](C)[C@@H](CN(C)C(=O)Cc1cccnc1)O2`, the inhibition is reported as -1.63%. For `CC(C)NC(=O)N1[C@@H]2CN(C(=O)Nc3ccc(F)cc3)c3ccccc3[C@@H]2[C@@H]1CO`, the inhibition was 2.48%. For `CN1C(=O)c2cc(NC(=O)C3CCCCC3)ccc2OC[C@H]2O[C@@H](CC(=O)NC3CCCC3)CC[C@@H]21`, the inhibition was -4.23%. Molecule `O=C1c2ccccc2S(=O)(=O)N1Cc1c(F)cccc1Cl` has an inhibition of -4.6%. `CC(=O)N1C[C@@H]2[C@H](c3ccccc31)[C@H](CO)N2Cc1ccc(Cl)cc1` gave an inhibition of 2.15%. Molecule `Cc1csc(SCC(=O)Nc2ccc(C)c(S(=O)(=O)N(C)C)c2)n1` has an inhibition of 3.71%. `C[C@@H]1CN([C@@H](C)CO)C(=O)c2cc(N(C)C)ccc2O[C@@H](C)CCCCO[C@H]1CN(C)C(=O)CCCN(C)C` showed an inhibition of 2.35%. `C[C@@H]1CN([C@H](C)CO)S(=O)(=O)c2ccc(C#CCC3CCCC3)cc2O[C@H]1CN(C)Cc1ccc(C(=O)O)cc1` was tested, and the inhibition was 6.4%. Molecule `COc1cccc(CNC(=O)C[C@H]2CC[C@@H](NC(C)=O)[C@@H](CO)O2)c1` has an inhibition of -2.55%. `CO[C@H]1CN(C)C(=O)c2ccc(NC(=O)c3cnccn3)cc2OC[C@@H](C)N(C(C)=O)C[C@H]1C` was tested, and the inhibition was -1.18%. `C[C@@H]1CN([C@H](C)CO)C(=O)Cc2cc(NS(=O)(=O)c3cccs3)ccc2O[C@H]1CN(C)C(=O)Nc1ccc2c(c1)OCO2` was tested, and the inhibition was 2.77%. Molecule `C[C@H]1CN([C@@H](C)CO)C(=O)c2cccc(NC(=O)Nc3ccccc3)c2O[C@H]1CN(C)S(=O)(=O)c1ccc(Cl)cc1` has an inhibition of 1.05%. With `CC(C)CNS(=O)(=O)c1ccc(CCC(=O)NCc2ccc(Cl)cc2)cc1` the inhibition was 0.729%. `OC[C@@H]1Nc2ccc(-c3cccc(F)c3)cc2[C@H]2[C@@H]1CCN2Cc1ccncc1` gave an inhibition of -3.81%. For `COc1cccc(CNC(=O)C[C@@H]2C=C[C@@H](NC(=O)C3CCC3)[C@@H](CO)O2)c1`, the inhibition was -2.99%. `C[C@@H]1CN([C@@H](C)CO)C(=O)c2cc(C#CCN(C)C)cnc2O[C@@H]1CN(C)Cc1ccccn1` was tested, and the inhibition was 3.09%. Work on `CCC(=O)N1C[C@@H](C)[C@H](OC)CN(C)C(=O)c2ccc(NC(=O)NC(C)C)cc2OC[C@H]1C` yielded an inhibition of -4.33%. `CCNC(=O)Nc1ccc2c(c1)C(=O)N(C)[C@@H]1CC[C@H](CC(=O)NC3CCCCC3)O[C@H]1CO2` showed an inhibition of 1.07%. With `COc1ccc(S(=O)(=O)N[C@@H]2CC[C@H](CC(=O)N3CCc4ccccc4C3)O[C@H]2CO)cc1` the inhibition was -0.563%. Molecule `C[C@@H]1CN([C@@H](C)CO)C(=O)c2cc(NS(C)(=O)=O)ccc2O[C@@H](C)CCCCO[C@@H]1CN(C)C(=O)c1ccccc1` has an inhibition of 2.15%. In the case of `O=S1(=O)CC(NCc2ccccc2)C(Nc2ccc(Cl)cc2)C1` (centres undefined), the inhibition is reported as 35.4% (active). For `CN(C)Cc1cn(CC[C@H]2CC[C@H](NC(=O)Nc3ccccc3F)[C@@H](CO)O2)nn1`, the inhibition was -0.499%. Work on `CCN(CC(=O)Nc1ccc(C)c(S(=O)(=O)N(C)C)c1)Cc1ccccc1` yielded an inhibition of -3.38%. Molecule `CCCNC(=O)N(C)C[C@@H]1Oc2cc(-c3ccccc3)ccc2S(=O)(=O)N([C@H](C)CO)C[C@H]1C` has an inhibition of 3.76%. `CN1c2ccc(-c3ccccc3F)cc2[C@H]2[C@H](CCN2C(=O)Nc2cc(F)ccc2F)[C@H]1CO` gave an inhibition of -0.933%. `CCOC(=O)C1CCN(CC(=O)Nc2ccc(OC)c(S(=O)(=O)N3CCCCC3)c2)CC1` was tested, and the inhibition was 2.34%. `CCCNC(=O)Nc1ccc2c(c1)C(=O)N(C)C[C@H](OC)[C@H](C)CN[C@@H](C)CO2` showed an inhibition of 1.64%. For `C[C@H]1CN([C@@H](C)CO)C(=O)Cc2cc(NC(=O)c3ccncc3)ccc2O[C@@H]1CN(C)C(=O)Nc1ccccc1`, the inhibition was 3.86%. With `CC(C)C#Cc1ccc([C@@H]2[C@@H](CO)N3CCCCN(C(=O)c4ccc5c(c4)OCO5)C[C@H]23)cc1` the inhibition was -1.45%. In the case of `CC(NC(=O)c1ccc(Cl)cc1)C(=O)N1CCCCC1` (centres undefined), the inhibition is reported as 24% (active). For `Cc1ccc(C2=C/C(=C\c3cccnc3)C(=O)O2)cc1`, the inhibition was 49.3% (active). `CCCC#Cc1cnc2c(c1)C(=O)N([C@H](C)CO)C[C@H](C)[C@H](CN(C)C(=O)Cc1ccncc1)O2` showed an inhibition of 0.18%. With `CCCCC(=O)Nc1ccc(C(=O)NCCCn2ccnc2)cc1` the inhibition was 20.6% (active). With `CO[C@@H]1CN(C)C(=O)c2ccc(NC(=O)c3ccc(F)cc3)cc2OC[C@H](C)N(C(=O)c2ccc(F)cc2)C[C@@H]1C` the inhibition was -1.94%. For `CCC(=O)N1[C@@H](CO)[C@@H]2c3ccccc3N(C(=O)c3ccccc3F)C[C@@H]21`, the inhibition was -0.466%. For `Cc1noc(C)c1NC(=O)Nc1ccc2c(c1)C(=O)N([C@@H](C)CO)C[C@H](C)[C@H](CN(C)Cc1ccc(C(=O)O)cc1)OCCCC[C@@H](C)O2`, the inhibition was 0.986%. `C[C@H]1CN([C@@H](C)CO)C(=O)c2cc(-c3cccc(F)c3)cnc2O[C@@H]1CN(C)Cc1cncnc1` gave an inhibition of 4.73%. Work on `C/C=C/c1ccc2c(c1)O[C@@H](CN(C)C(=O)C1CCOCC1)[C@H](C)CN([C@H](C)CO)S2(=O)=O` yielded an inhibition of -2.4%. `COc1cccc(-c2ccc3c(c2)O[C@H](CN(C)Cc2ccncc2)[C@H](C)CN([C@H](C)CO)S3(=O)=O)c1` showed an inhibition of -0.814%. For `O=C(Nc1ccccc1F)N1C[C@H]2[C@@H](c3ccccc31)[C@@H](CO)N2C(=O)Cc1cccnc1`, the inhibition was 5.55%. Molecule `O=C(N[C@H]1C=C[C@@H](CC(=O)N2CCN(c3ccccc3)CC2)O[C@@H]1CO)c1ccncc1` has an inhibition of 1.58%. With `CCCN1C[C@@H](C)[C@@H](OC)CN(C)C(=O)c2ccc(NS(C)(=O)=O)cc2OC[C@@H]1C` the inhibition was 0.769%. In the case of `C[C@H](O)C#Cc1ccc2c(c1)O[C@@H](CN(C)C(=O)C1CCCCC1)[C@H](C)CN([C@@H](C)CO)S2(=O)=O`, the inhibition is reported as -1%. For `CN(C)CC#Cc1ccc([C@H]2[C@H](CO)N3CCCCN(CC4CC4)C[C@@H]23)cc1`, the inhibition was 0.034%. For `C[C@H]1CN([C@@H](C)CO)C(=O)c2cc(/C=C/c3ccccc3)cnc2O[C@@H]1CN(C)C(=O)NC1CCCCC1`, the inhibition was 4.19%. `C=CCOC(=O)C1=C(C)NC(C)=C(C(=O)OCC=C)C1c1cccs1` gave an inhibition of -1.12%. In the case of `COc1ccc(NC(=O)Nc2cccc3c2O[C@H](CN(C)S(=O)(=O)c2ccc(F)cc2)[C@H](C)CN([C@H](C)CO)C3=O)cc1`, the inhibition is reported as 2.54%. `Cc1ccc(S(=O)(=O)N(C)C[C@H]2Oc3c(NC(=O)c4ccc(-c5nccs5)cc4)cccc3C(=O)N([C@H](C)CO)C[C@H]2C)cc1` gave an inhibition of -3.77%. `C[C@@H]1CCCCO[C@@H](CN(C)Cc2ccc(C(=O)O)cc2)[C@H](C)CN([C@H](C)CO)C(=O)c2cc(NC(=O)Nc3ccc(F)cc3)ccc2O1` showed an inhibition of 0.576%. For `COc1ccc(NC(=O)Nc2ccc3c(c2)C(=O)N([C@@H](C)CO)C[C@H](C)[C@H](CN(C)C(=O)Nc2ccccc2)OCCCC[C@@H](C)O3)cc1`, the inhibition was 1.95%. Molecule `CCCNC(=O)N(C)C[C@H]1Oc2ncc(-c3cccc(C#N)c3)cc2C(=O)N([C@@H](C)CO)C[C@H]1C` has an inhibition of 0.216%. Molecule `COCC#Cc1cnc2c(c1)C(=O)N([C@@H](C)CO)C[C@@H](C)[C@H](CN(C)C(=O)C1CCOCC1)O2` has an inhibition of 4.25%. For `C[C@@H]1CN([C@@H](C)CO)C(=O)Cc2cc(NS(=O)(=O)c3ccc(Cl)cc3)ccc2O[C@H]1CN(C)Cc1ccc(C(F)(F)F)cc1`, the inhibition was 3.04%. `CCCNC(=O)N1[C@H](C#N)[C@@H](c2ccc(C3=CCCC3)cc2)[C@H]1CO` was tested, and the inhibition was 10.3%. With `O=C(NC[C@@H]1[C@H](c2ccccc2)[C@H](CO)N1CC1CCCC1)c1cccnc1` the inhibition was 1.03%.
